A short description of assay [1]: Primary qHTS for small molecule stabilizers of the endoplasmic reticulum resident proteome: Secreted ER Calcium Modulated Protein (SERCaMP) assay (AID 1508630). Note: % is set by controls: 0 for no effect and ±100 for the full control effect. The conditions noted are these: SH-SY5Y GLuc-SERCaMP (Gaussia luciferase released on ER calcium loss) secretion, thapsigargin, luminescence; series mostly up to 38.4 µM. The procedure, abridged: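 GLuc-SERCaMP-expressing SH-SY5Y cells, pretreated 16 h with compound, are challenged with thapsigargin to empty ER calcium stores; after 4 h, coelenterazine is added directly to the medium and luminescence is imaged.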

The nature of assay [2]: Cytotoxicity counterscreen for inhibitors of SARS-CoV-2 cell entry (AID 1645845; calls by dose curve; note: nearly all actives have a fitted effect of over 50% in size; note: potency is the fitted concentration of half-maximal effect). The conditions noted are these: cell viability (SARS-CoV-2 entry assay cells); series mostly up to 57.1 µM. The procedure, abridged: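 HEK293-ACE2 cells (Expi293F stably expressing human ACE2) seeded overnight, then compound for 1 h plus 48 h at 37C. Viability as ATP content by luminescence; normalized to wells with cells and media-only wells.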
(The purpose of a counterscreen is to sort out artefacts and off-target activity.)

Assay [3] deals with Cytochrome P450 2D6 (Homo sapiens) (UniProt P10635). The assay is described as follows: Cytochrome P450 family 2 subfamily D member 6 (CYP2D6) small molecule antagonists: luciferase biochemical (cell-free) qHTS assay (AID 1645840; active = well fitted curve in the direction sought with a large enough effect in the repeat runs; an effect the other way counts as inactive or inconclusive; note: nearly all actives have a fitted effect of over 55% in size; note: potency is the fitted concentration of half-maximal effect; for activity change, negative = inhibition: % is set by controls: 0 for no effect and ±100 for the full control effect). To be noted: P450-Glo CYP2D6 enzyme, luciferin luminescence, 1 h; series mostly up to 57.4 µM. In outline: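 P450-Glo luminescent screen: recombinant CYP2D6 enzyme–proluciferin substrate mix preincubated with compound 10 min at room temperature, then NADPH regeneration added for 1 h at room temperature. Detection reagent added for 20 min; luciferin light read as relative luminescence units.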
Chain of Cytochrome P450 2D6 (Homo sapiens) (P10635 whole entry, looked up): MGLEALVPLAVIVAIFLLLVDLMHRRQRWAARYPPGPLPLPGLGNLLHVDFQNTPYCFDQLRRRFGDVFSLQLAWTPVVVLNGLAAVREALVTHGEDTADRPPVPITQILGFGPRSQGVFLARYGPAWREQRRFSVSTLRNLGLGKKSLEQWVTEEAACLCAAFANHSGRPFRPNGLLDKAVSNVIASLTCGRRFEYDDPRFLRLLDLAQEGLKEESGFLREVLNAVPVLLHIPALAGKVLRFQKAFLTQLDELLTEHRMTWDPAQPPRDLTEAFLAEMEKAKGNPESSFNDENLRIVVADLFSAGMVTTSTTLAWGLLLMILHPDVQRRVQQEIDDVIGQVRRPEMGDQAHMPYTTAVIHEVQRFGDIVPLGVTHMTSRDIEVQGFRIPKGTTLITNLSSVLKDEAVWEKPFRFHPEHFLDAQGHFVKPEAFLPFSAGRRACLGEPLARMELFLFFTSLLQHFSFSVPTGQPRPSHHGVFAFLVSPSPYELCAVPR
Background: In qHTS, concentration-response curves come from the screen itself.

Assay [4] addresses Cytochrome P450 2C9 (Homo sapiens) (UniProt P11712). The assay is described as follows: Cytochrome P450 family 2 subfamily C member 9 (CYP2C9) small molecule antagonists: luciferase biochemical (cell-free) qHTS assay (AID 1645842; active = well fitted curve in the direction sought with a large enough effect in the repeat runs; an effect the other way counts as inactive or inconclusive; note: nearly all actives have a fitted effect of over 55% in size; note: potency is the fitted concentration of half-maximal effect; for activity change, negative = inhibition: % is set by controls: 0 for no effect and ±100 for the full control effect). The conditions noted are these: P450-Glo CYP2C9 enzyme assay, luciferin luminescence; series mostly up to 57.4 µM. In outline:
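Luminescence, after 20 min with luciferin detection reagent, reflected CYP2C9 turnover during a 1 h NADPH-driven reaction at 37C. Enzyme-substrate mix contained 0.4% bovine serum albumin and was preincubated with compound 10 min at room temperature.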

The nature of assay [5]: Primary qHTS to identify inhibitors of SARS-CoV-2 cell entry (AID 1645846; calls by dose curve; note: nearly all actives have a fitted effect of over 45% in size; note: potency is the fitted concentration of half-maximal effect). The conditions noted are these: SARS-CoV-2 pseudovirus cell entry assay, luminescence; activity change, negative = inhibition: at 57.1 µM (top of the series) unless noted; series mostly up to 57.1 µM. The procedure, abridged:
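Luminescence readout (Bright-Glo luciferase) 48 h after pseudoparticle addition. HEK293-ACE2 cells, 1500/well; compound pre-incubation 1 h; Normalized to spike PP and bald PP.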

A further assay deals with Papain (Carica papaya) (UniProt P00784). The assay is described as follows: Primary qHTS assay for inhibitors of the protease papain (AID 1645873).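 Note: papain turnover of Z-FR-AMC read as the AMC fluorescence gain over 10 min; % is set by controls: 0 for no effect and ±100 for the full control effect.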 The conditions noted are these: papain Z-FR-AMC cleavage, AMC fluorescence; series mostly up to 49.8 µM.
Chain of Papain (Carica papaya) (P00784 whole entry, looked up): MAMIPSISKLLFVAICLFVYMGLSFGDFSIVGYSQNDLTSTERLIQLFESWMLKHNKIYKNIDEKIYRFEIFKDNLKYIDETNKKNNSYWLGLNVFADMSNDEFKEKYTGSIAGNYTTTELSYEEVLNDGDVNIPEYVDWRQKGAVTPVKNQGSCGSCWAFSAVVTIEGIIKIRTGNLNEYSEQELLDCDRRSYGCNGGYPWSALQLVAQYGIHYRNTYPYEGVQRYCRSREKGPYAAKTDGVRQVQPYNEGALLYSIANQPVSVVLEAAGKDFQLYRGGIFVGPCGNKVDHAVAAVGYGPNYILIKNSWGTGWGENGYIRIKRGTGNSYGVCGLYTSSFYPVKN
Assay [6] in a line: A High-Content qHTS Against Drug Library for the Identification of Small Molecules that Inhibit DYT1 Early Onset Primary Dystonia-Associated Cell Pathology (AID 1645839; calls by dose curve). To be noted: HEK293 Flp-In EGFP-delE TorsinA, punctate imaging, 48 h; series mostly up to 91.7 µM. In outline:
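Flp-In T-REx 293 cells with tetracycline-inducible EGFP-delE hTOR1A (WT EGFP-hTOR1A as reference), 800 cells/well; compound added with tetracycline, 48 h at 37 C. Fixed, permeabilized cells imaged; %pathology (punctate TorsinA) primary, cell count counterscreen.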

Values joined by “and” are separate entries in the source; they are usually repeats but may differ in a detail not shown here. Equal values may be shown once. Records with an inconclusive call do not appear. Active and inactive are the calls of the source. Unless noted, calls come from the whole dose curve; as a rule, active = well fitted curve in the direction sought with a large enough effect; inconclusive = small, poorly fitted or top-dose-only effect, or another doubt; inactive = no such curve, though single readings can be large; an effect the other way counts as inactive or inconclusive.

Chain of Cytochrome P450 2C9 (Homo sapiens) (P11712 whole entry, looked up): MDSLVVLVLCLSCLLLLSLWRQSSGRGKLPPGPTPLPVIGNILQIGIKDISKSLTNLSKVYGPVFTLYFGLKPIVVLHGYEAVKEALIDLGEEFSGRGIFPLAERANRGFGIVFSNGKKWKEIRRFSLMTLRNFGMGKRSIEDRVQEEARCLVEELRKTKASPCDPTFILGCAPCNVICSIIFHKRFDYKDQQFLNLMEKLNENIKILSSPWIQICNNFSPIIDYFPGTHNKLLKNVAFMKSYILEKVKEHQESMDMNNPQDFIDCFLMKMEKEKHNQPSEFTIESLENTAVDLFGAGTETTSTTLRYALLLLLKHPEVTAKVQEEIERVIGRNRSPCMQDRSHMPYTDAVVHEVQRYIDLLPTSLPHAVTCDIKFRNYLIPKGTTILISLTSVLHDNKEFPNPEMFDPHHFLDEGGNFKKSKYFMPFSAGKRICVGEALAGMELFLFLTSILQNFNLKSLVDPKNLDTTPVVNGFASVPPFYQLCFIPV

On to `CC(C)(O)C(=O)Nc1ccc([N+](=O)[O-])c(C(F)(F)F)c1`, for which the Potency entry in assay [1] and in assay [2] was “inactive” throughout.
With `Nc1ccc(Sc2ccc(N)cc2)cc1`, the Potency entry in assay [1] is “inactive”. In addition, the Potency in assay [3] was 24.5 µM (active); in assay [4], 0.92 µM (active).
Turning to `O=C(Nc1ccncc1)C(=O)c1cn(Cc2ccc(Cl)cc2)c2ccccc12`, the Potency result in assay [1], in assay [3] and in assay [2] was “inactive” in each case. The Potency in assay [4] was 0.301 µM (active). Moreover, the activity change, negative = inhibition in assay [5] is -75.6%.
`C[C@]12CC[C@H]3[C@@H](CCC4=CC(=O)CC[C@@]43C)[C@H]1CC[C@H]2OC(=O)CCC1CCCC1`: the Potency result in assay [1] and in assay [2] was “inactive” each time. Also, in assay [5], the activity change, negative = inhibition is -3.52%.
Regarding `CCc1c(C(=O)C(N)=O)c2c(OCC(=O)O)cccc2n1Cc1ccccc1`, the Potency entry in assay [1], in assay [3], in assay [4] and in assay [2] was “inactive” in each case. Besides, in assay [5], the activity change, negative = inhibition is -66.7%.
As to `CCCCCCCCCC(CC)c1ccc(S(=O)(=O)O)cc1` (stereo unspecified), the Potency result in assay [1] was “inactive”. Further, the Potency in assay [3] is 26.7 µM (active); in assay [4], 7.74 µM (active).
In the case of `CC(C)Oc1cccc(NC(=O)c2ccccc2C(F)(F)F)c1`, the Potency result in assay [1] is “inactive”. The Potency in assay [4] is 5.97 µM (active).
Turning to `C#CC1(O)CCC2C3CCC4=CC(=O)CCC4(C)C3CCC21C` (stereo unspecified), the Potency entry in assay [1] and in assay [2] was “inactive” throughout. The activity change, negative = inhibition in assay [5] was -0.771%.
Take `C[C@]12CC[C@@H]3[C@@H](CCC4=CC(=O)CC[C@@H]43)[C@@H]1CC[C@@H]2OC(=O)CCc1ccccc1`: the Potency result in assay [1] and in assay [2] was “inactive” throughout. In addition, the activity change, negative = inhibition in assay [5] was -12.2%.
Take `Clc1ccccc1C(c1ccccc1)(c1ccccc1)n1cccn1`: the Potency entry in assay [1] and in assay [2] was “inactive” each time.
For `COCC1(CO)C(=O)C2CCN1CC2` (stereo unspecified), the Potency result in assay [1], in assay [3], in assay [4] and in assay [2] was “inactive” in each case. For the same compound, the activity change, negative = inhibition in assay [5] was -14.4%.
In the case of `O=S(=O)(CC1CS1)c1ccc(Oc2ccccc2)cc1` (stereo unspecified), the Potency entry in assay [1], in assay [2] and in assay [5] was “inactive” in each case.
Turning to `CCOC(=O)Nc1ccc(NCc2ccc(F)cc2)cc1N`, the Potency result in assay [1] and in assay [2] was “inactive” each time. The Potency in assay [3] was 19 µM (active); in assay [4], 9.52 µM (active). Further, in assay [5], the activity change, negative = inhibition came out at 2.18%.
Regarding `COc1cc([C@@H]2c3cc4c(cc3[C@@H](O)C3COC(=O)C32)OCO4)cc(OC)c1O` (stereo partly specified), the Potency entry in assay [1] and in assay [2] was “inactive” in each case.
Take `CCCCCCCCc1ccc(O)cc1`: in assay [1], the Potency result was “inactive”. In addition, the Potency in assay [3] is 31 µM (active); in assay [4] it was 30.1 µM (active).
As for `CCN(CC)C(=O)c1ccc(C2=CC3(CCNCC3)Oc3cccc(O)c32)cc1`, the Potency entry in assay [1] and in assay [2] was “inactive” in each case. For the same compound, in assay [5], the activity change, negative = inhibition is -22.9%.
For `O=C(N[C@@H](COc1ccc2[nH]c(=O)[nH]c2c1)c1ccccc1)c1cccn(Cc2ccc(F)c(F)c2)c1=O`, the Potency result in assay [1] and in assay [2] was “inactive” each time. Also, the Potency was 4.25 µM (active) in assay [3] and 0.239 µM (active) in assay [4].
In the case of `O=S(=O)(O)C(F)(F)C(F)(F)C(F)(F)C(F)(F)C(F)(F)C(F)(F)C(F)(F)C(F)(F)F`, the Potency result in assay [1] and in assay [3] was “inactive” throughout. Moreover, the Potency in assay [4] is 0.564 µM (active).
On to `COc1nn(CSP(=S)(OC)OC)c(=O)s1`, for which the Potency entry in assay [1] is “inactive”. Besides, the values for the Potency in assay [3] and in assay [4] were 25.9 µM (active) and 5.17 µM (active), respectively.
Take `CC1=NN=C(c2ccc(N)cc2)c2cc3c(cc2C1)OCO3`: the Potency entry (in assay [1]; with Papain (Carica papaya)) was “inactive” in each case. Further, the Potency is 19 µM (active) in assay [3] and 7.56 µM (active) in assay [4].
In the case of `CN(C)NC(=O)CCC(=O)O`, the Potency result in assay [1] and in assay [2] was “inactive” in each case. In addition, in assay [5], the activity change, negative = inhibition was -24.7%.
Regarding `O=c1cccc2n1CC1CNC[C@H]2C1`, the Potency entry in assay [1] and in assay [2] was “inactive” in each case. Moreover, the activity change, negative = inhibition in assay [5] was -15.2%.
For the compound `COc1ccc(N(C(=O)Oc2c(C)cccc2C)c2ccnc(Nc3ccc(N4CCN(C)CC4)cc3)n2)c(OC)c1`, the Potency result in assay [1], in assay [2] and in assay [5] was “inactive” throughout. The figures for the Potency in assay [3] and in assay [4] were 1.9 µM (active) and 21.3 µM (active), respectively.
Turning to `CCNC(=O)C[C@@H]1N=C(c2ccc(Cl)cc2)c2cc(OC)ccc2-n2c(C)nnc21`, the Potency entry in assay [1] and in assay [2] was “inactive” in each case.
Take `CN[C@@H]1Cc2cccc3[nH]c(=O)n(c23)C1`: the Potency result in assay [1] and in assay [2] was “inactive” throughout. In addition, the activity change, negative = inhibition in assay [5] came out at 4.06%.
For `CC(C)N(CCNC(=O)CN1CCCC1=O)C(C)C`, the Potency result in assay [1], in assay [3] and in assay [4] was “inactive” each time.
On to `CCN1CCN(C(=O)Cc2ccc(Nc3ncc(F)c(Nc4ccc(C(=O)Nc5ccccc5Cl)cc4)n3)cc2)CC1`, for which the Potency result in assay [1] and in assay [3] was “inactive” in each case. Moreover, the Potency in assay [4] is 1.9 µM (active); in assay [2], 22.4 µM (active); in assay [5] it was 8.91 µM (active).
Take `O=C1C=CC[C@@H]2[C@H]3CCCN4CCC[C@@H](CN12)[C@@H]34`: the Potency entry in assay [1], in assay [2] and in assay [5] was “inactive” in each case.
Take `O=c1[nH]c2ccc(Cl)cc2c(N[C@@H]2CN3CCC2CC3)c1-c1nc2ccccc2[nH]1`: in assay [1], the Potency entry is “inactive”. Further, the Potency in assay [3] is 1.69 µM (active) and 2.39 µM (active); in assay [4] it was 10.7 µM (active) and 8.49 µM (active). In addition, the activity change, negative = inhibition in assay [5] was -97.1%.
With `Cc1ccccc1-n1c(Cn2ncc3c(N)ncnc32)nc2cccc(C)c2c1=O`, the Potency result in assay [1] and in assay [3] was “inactive” in each case. In assay [4], the Potency was 13.5 µM (active). Besides, in assay [5], the activity change, negative = inhibition is -50.6%.
In the case of `C[C@](O)(COc1ccc(C#N)cc1)C(=O)Nc1ccc(C#N)c(C(F)(F)F)c1`, the Potency result in assay [1] and in assay [2] was “inactive” in each case. In addition, the activity change, negative = inhibition in assay [5] was -12.9%.
With `CC1=C(O)C(=O)C=C2C1=CC=C1[C@@]2(C)CC[C@@]2(C)[C@@H]3C[C@](C)(C(=O)O)CC[C@]3(C)CC[C@]12C`, in assay [1], the Potency entry is “inactive”. Besides, the Potency in assay [4] is 12 µM (active); in assay [5], 14.1 µM (active).
Consider `CN1[C@H]2CC(O)C[C@H]1[C@H]1O[C@H]12` (stereo partly specified), for which the Potency entry in assay [1] and in assay [2] was “inactive” throughout. In assay [5], the activity change, negative = inhibition was 0.905%.
Take `CC1(C)CC/C(=C/c2ccc(Cl)cc2)C1(O)Cn1cncn1` (stereo unspecified): the Potency result in assay [6] is “inactive”. Further, the Potency was 9.41 µM (active) in assay [3] and 0.611 µM (active) in assay [4].
On to `O=C(O)Cc1cnc[nH]1`, for which the Potency entry (in assay [1]; in the assay with Papain (Carica papaya)) was “inactive” in each case.
On to `C[N+]1(C)C2CCC1CC(OC(=O)C(CO)c1ccccc1)C2` (stereo unspecified), for which the Potency result (in assay [1]; in the assay with Papain (Carica papaya)) was “inactive” each time.
On to `CC(=O)NCCc1c[nH]c2ccccc12`, for which the Potency entry (in assay [1]; in the assay with Papain (Carica papaya)) was “inactive” each time.
With `CC(C)Oc1cccnc1N(C)C1CCN(Cc2ccccc2)CC1`, the Potency result (in assay [1]; in the assay with Papain (Carica papaya)) was “inactive” each time.
Turning to `CC(=O)[C@H]1CCC2C3CC[C@H]4C[C@H](O)CC[C@]4(C)C3CC[C@@]21C` (stereo partly specified), the Potency entry (in assay [1]; with Papain (Carica papaya)) was “inactive” each time.
In the case of `COc1ccc(C(=O)c2c(C)n(CCN3CCOCC3)c3cc(I)ccc23)cc1`, the Potency entry in assay [1] and in assay [2] was “inactive” in each case. The activity change, negative = inhibition in assay [5] is -80.5%.

For the origin of these results see PubChem BioAssay (NCATS).
